This excerpt belongs to a sample that is enriched for hits.
Glyco luc inh = N-linked glycosylation inhibition. AID 588692. reporter increase, % at 12.5 µM. D54 ERlucT glycosylation luciferase reporter, 24 h; percent of 100 nM tunicamycin response. 360,000 tested, 0.23% active;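 active means mean luciferase reporter signal, scaled so untreated is 0 and the glycosylation-blocking control 100, at or above a set limit in every replicate; inconclusive means mean reaches the limit but not every replicate does; inactive means mean below the limit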;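 further: luciferase carries N-glycosylation sites so blocking glycosylation raises the light; 0% = median of neutral control wells and 100% = median of 100 nM tunicamycin wells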
DENV2 CPE rescue = inhibitors of DENV2 cytopathic effect | DENV2-infected cells, cytopathic effect rescue, plate reader | CPE inhibition, % at 9.99 µM | 350,000 tested, 1.7% active; in the data active means CPE inhibition above about 20%, passing the limit was not always enough; inconclusive means no clear call, values can overlap the other calls; tested in BHK-21 cells;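 further: 0% = median of neutral control wells and 100% = median of positive control wells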
PglD inh = PglD (C. jejuni) enzyme inhibition | purified PglD enzyme, DTNB colorimetric CoA detection | AID 602405 | inhibition, % at 12.5 µM | 360,000 tested, 0.098% active; in the data active means inhibition above about 16%, passing the limit was not always enough; inconclusive means no clear call, values can overlap the other calls
Rtt109 HAT inh = inhibitors of Candida albicans Rtt109/Vps75 histone acetyltransferase. 330,000 tested, 0.16% active. inhibition, % at 34.9 µM. purified Rtt109/Vps75, ThioGlo CoA-SH fluorescence, 4 h;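 active means inhibition of at least 50% in every replicate; inconclusive means best replicate reaches 50% inhibition but some replicates fall short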
Target sequence (Q5AAJ8 whole entry, looked up): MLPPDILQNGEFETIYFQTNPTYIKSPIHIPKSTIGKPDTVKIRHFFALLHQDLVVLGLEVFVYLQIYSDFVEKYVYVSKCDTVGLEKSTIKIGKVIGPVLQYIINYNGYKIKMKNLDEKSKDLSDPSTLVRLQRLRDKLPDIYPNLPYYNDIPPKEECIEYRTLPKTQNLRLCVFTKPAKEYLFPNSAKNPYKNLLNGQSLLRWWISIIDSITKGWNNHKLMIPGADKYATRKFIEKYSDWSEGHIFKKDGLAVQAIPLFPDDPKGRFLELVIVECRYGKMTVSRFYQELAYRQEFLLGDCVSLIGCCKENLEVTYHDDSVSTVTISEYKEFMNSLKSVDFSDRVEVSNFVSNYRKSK
* hit, by the source's call; ? = inconclusive; . = no result given.

SMILES | Glyco luc inh | DENV2 CPE rescue | PglD inh | Rtt109 HAT inh
C[C@@H]1CN([C@@H](C)CO)C(=O)Cc2cc(NC(=O)Cn3cnnn3)ccc2O[C@@H]1CN(C)C(=O)Nc1ccc2c(c1)OCO2 | . | 23.4* | -1.1 | .
O=C1CSC(=S)N1/N=C/c1ccc(O)c(O)c1O | 1.4 | . | 9.3 | 196.5*
O=C(NCC[C@@H]1CC[C@H](NC(=O)c2cccnc2)[C@@H](CO)O1)Nc1ccc(F)cc1 | . | 8.0 | 2.4 | .
c1ccc(-c2nc(-c3ccncc3)n[nH]2)nc1 | 2.8 | -2.9 | . | -10.5
N#C[C@H]1N[C@H](CO)[C@@H]1c1ccc(/C=C/c2ccccc2)cc1 | . | -4.0 | -0.4 | .
CCS(=O)(=O)N1CC2(C1)[C@H](c1ccccc1)[C@@H](CO)N2C(=O)C1CC1 | . | 22.6* | . | .
O=C(c1ccc2c(c1)OCO2)N1CC2(C1)[C@H](c1ccccc1)[C@H](CO)N2C(=O)C1CCC1 | . | 5.9 | . | .
O=C(C[C@@H]1C[C@H]2c3cc(NC(=O)Cc4ccncc4)ccc3O[C@H]2[C@@H](CO)O1)NCCN1CCCCC1 | . | 35.5* | 0.7 | .
Cc1noc(C)c1NC(=O)N(C)C[C@H]1Oc2ccc(NS(=O)(=O)c3ccccc3)cc2C(=O)N([C@@H](C)CO)C[C@H]1C | . | 14.1 | -1.0 | .
CN1C(=O)c2cc(NS(=O)(=O)c3ccc(Cl)cc3)ccc2OC[C@@H]2O[C@H](CC(=O)N3CCc4ccccc4C3)CC[C@H]21 | . | 39.9* | 0.4 | .
CNC[C@H]1Oc2ccc(NS(=O)(=O)c3ccc(C)cc3)cc2C(=O)N([C@@H](C)CO)C[C@@H]1C | . | 4.3 | 4.1 | .
CNC(=O)C[C@H]1CC[C@H]2[C@@H](COc3ccc(NC(=O)c4ccc(F)c(F)c4)cc3C(=O)N2C)O1 | . | 52.1* | 1.9 | .
CO[C@H](CN(C)S(=O)(=O)c1ccccc1)[C@@H](C)CN(C(=O)Nc1ccccc1F)[C@H](C)CO | . | 1.8 | -0.9 | .
CC(C)NC(=O)N(C)C[C@H]1Oc2cc(C#Cc3ccc(F)cc3)ccc2S(=O)(=O)N([C@@H](C)CO)C[C@@H]1C | . | 5.2 | 0.0 | .
COCc1cn(CC[C@@H]2CC[C@@H](NC(=O)c3ccccc3)[C@H](CO)O2)nn1 | . | -8.3 | -8.2 | .
C[C@H](CO)N1C[C@H](C)[C@@H](CN(C)C(=O)CC2CC2)Oc2cc(-c3cccnc3)ccc2S1(=O)=O | . | -1.1 | 2.0 | .
O=C(C[C@H]1C[C@@H]2c3cc(NC(=O)C4CCC4)ccc3O[C@@H]2[C@H](CO)O1)NCc1ccccc1 | . | 22.7* | -2.7 | .
CC(=O)C1CN(S(=O)(=O)c2ccc(C)cc2)C(c2ccccc2)CC1C (stereo not drawn) | . | 38.5* | . | .
CO[C@H]1CN(C)C(=O)c2ccc(NS(=O)(=O)c3ccccc3C)cc2OC[C@H](C)N(C)C[C@@H]1C | . | 1.3 | . | .
O=S(=O)(N[C@@H]1CC[C@@H](CCn2cc(-c3ccccn3)nn2)O[C@H]1CO)c1cccc(Cl)c1 | . | 36.7* | 10.1 | .
C[C@@H]1CN([C@@H](C)CO)C(=O)c2cccc(NC(=O)NC3CCCCC3)c2O[C@H]1CN(C)CC1CCCCC1 | . | 44.4* | 4.2 | .
CCOC(=O)Nc1c2ccccc2nc2ccccc12 | 34.3* | -0.7 | -0.2 | 1.7
O=C(Cc1ccccc1)N1CC[C@@H]2[C@H](CO)Nc3ccc(Br)cc3[C@@H]21 | . | 8.3 | -1.3 | .
NC(=O)CC[C@H](NC(=O)[C@H](Cc1ccccc1)n1c(=O)[nH]c2ccccc2c1=O)C(=O)N1CCC[C@H]1C(=O)O | 0.3 | 66.3* | -0.3 | -6.2
CC(=O)N1[C@H](C(=O)N[C@@H](C)c2ccccc2)[C@@H](CO)[C@@H]2Cn3c(cccc3=O)[C@@H]21 | . | -3.2 | 1.8 | .
SMILES | Glyco luc inh | DENV2 CPE rescue | PglD inh | Rtt109 HAT inh
CC(C)(C)NCC(O)CON=C1c2ccccc2-c2ccccc21 (stereo not drawn) | 35.3* | 16.8 | . | 7.8
Cc1ccc(S(=O)(=O)Nc2ccc3c(c2)C(=O)N([C@@H](C)CO)C[C@@H](C)[C@@H](CN(C)Cc2ccc4c(c2)OCO4)O3)cc1 | . | -3.7 | 4.7 | .
CCOC(=O)N1CCC(NCCNC(=O)c2ccc(Cl)cc2)CC1 | -0.5 | . | 4.2 | -4.9
COc1ccc(S(=O)(=O)NCC(=O)NCc2cc(=O)n(C)c(=O)n2C)cc1 | 1.3 | 56.7* | -1.9 | -0.1
CCOc1ccccc1-c1nnc(CS(=O)(=O)c2ccccc2)o1 | 2.7 | 52.9* | 1.0 | 15.8
CCSc1ccccc1C(=O)Nc1ccc([N+](=O)[O-])cc1OC | -0.7 | 10.2 | . | 55.3*
C[C@@H]1CN([C@@H](C)CO)C(=O)Cc2cc(NC(=O)Nc3ccccc3)ccc2O[C@@H]1CN(C)Cc1ccccc1 | . | 2.2 | 1.2 | .
CCOC(=O)C1CCN(C(=O)COC(=O)c2ccc([N+](=O)[O-])o2)CC1 | 0.4 | 76.3* | 3.8 | -2.4
CS(=O)(=O)N(Cc1ccc(C(=O)NN=C2CCCCCC2)cc1)c1ccccc1 | 4.5 | 110.1* | -3.9 | -0.9
O=C(Nc1ccccc1)C1=C[C@H](C2CCCCC2)C[C@H](OCc2ccc(CO)cc2)O1 | -6.3 | -1.3 | -2.1 | 2.5
C[C@@H]1CN([C@@H](C)CO)C(=O)c2cc(-c3cccnc3)cnc2O[C@H]1CN(C)C(=O)c1ccccc1F | . | -11.5 | -2.5 | .
Cc1c(Cl)cccc1NC(=O)CC1Oc2ccccc2NC1=O (stereo not drawn) | -0.5 | 34.6* | . | .
C[C@@H]1CN([C@@H](C)CO)C(=O)Cc2cc(NC(=O)Nc3ccccc3)ccc2O[C@H]1CN(C)Cc1ccc(Cl)c(Cl)c1 | . | 37.5* | 4.4 | .
COCC(=O)Nc1ccc2c(c1)[C@H]1C[C@@H](CC(=O)NCc3cc(F)ccc3F)O[C@@H](CO)[C@H]1O2 | . | 37.7* | 5.2 | .
C[C@@H]1CCCCO[C@@H](CN(C)S(=O)(=O)c2ccccc2)[C@@H](C)CN([C@H](C)CO)C(=O)c2cc(NC(=O)CCCCCC(=O)Nc3ccccc3N)ccc2O1 | . | 3.1 | -2.4 | .
C[C@@H](NC(=O)c1nc[nH]c1C(=O)N1CCN(c2ccccc2)CC1)c1ccccc1 | 27.8* | 6.9 | -4.1 | -4.7
CN1C(=O)c2cc(NC(=O)C3CCOCC3)ccc2OC[C@H]2O[C@@H](CC(=O)NCc3ccc4c(c3)OCO4)CC[C@H]21 | . | -2.5 | -0.6 | .
O=c1[nH]c(CS(=O)(=O)c2ccccc2)nc2ccccc12 | -1.1 | . | 1.9 | -6.1
C[C@H](CO)N1C[C@H](C)[C@@H](CN(C)Cc2ccc(-c3ccccc3)cc2)Oc2c(NC(=O)NC3CCCCC3)cccc2C1=O | . | 12.6 | -1.8 | .
COc1ccc2[nH]c(C(=O)N3CCN(Cc4ccccc4)CC3)cc2c1OC | 45.0* | ? | -8.5 | 9.4
Cc1c(/C=N/NC(=O)CNc2ccccc2)c2ccccn2c1C(=O)c1ccncc1 | 0.9 | 34.7* | . | -3.4
CCOC(=O)CC1(C)Sc2ccccc2N1S(=O)(=O)c1ccc(C)cc1 (stereo not drawn) | . | 63.2* | . | .
COCCNC(=O)C[C@@H]1C[C@@H]2c3cc(NC(=O)C4CCOCC4)ccc3O[C@@H]2[C@H](CO)O1 | . | 8.5 | 2.9 | .
